Tests used:
Experiment in all cases: PBM binding z-score (relative to random genomic background probes); higher = stronger binding; sequences stand for … in GC…GCGATTGACAGCGTAGAATGAAGG
[1] = tested on: RARb homodimer (NR concentration 270 nM)
Procedure, shortened: (§1)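 Binding z-scores were set against random background probes. The data came from custom Agilent 4×180K protein-binding microarrays carrying double-stranded probes with 34-nt variable regions, incubated 1 h with ligand-free nuclear receptor dimers. Partner-specific antibodies detected binding, and scanned fluorescence was regression-normalized.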

[2] = tested on: RARg:RXRa (NR concentration 270 nM, RXRa partner concentration 90 nM)
Procedure, shortened: as §1

[3] = tested on: RARg homodimer (NR concentration 270 nM)
Procedure, shortened: as §1

[4] = tested on: RXRa DBDmut IVT, anti-RXR (DBD mutation: RXRa K156A/R161A, NR concentration 90 nM)
Procedure, shortened: as §1

[5] = tested on: RXRa homodimer (NR concentration 180 nM)
Procedure, shortened: as §1

[6] = tested on: THRa:RXRa (NR concentration 90 nM, RXRa partner concentration 90 nM)
Procedure, shortened: as §1

[7] = tested on: THRa homodimer (NR concentration 90 nM)
Procedure, shortened: as §1

[8] = tested on: VDR homodimer (NR concentration 270 nM)
Procedure, shortened: as §1

| Sequence | PBM binding z-score [1] | PBM binding z-score [2] | PBM binding z-score [3] | PBM binding z-score [4] | PBM binding z-score [5] | PBM binding z-score [6] | PBM binding z-score [7] | PBM binding z-score [8] |
| --- | --- | --- | --- | --- | --- | --- | --- | --- |
| TCTAGCAGGCCAGTGGGTCACTCAAGAGGTACGG | 1.64 | 1.37 | 1.24 | -0.186 | 1.18 | 0.549 | -0.701 | -0.424 |
| TCTTGTAGATCGAGCAGGTTAAGAAAGCCTGAGT | -0.141 | -0.28 | -0.423 | 0.213 | 0.0253 | 0.0849 | -0.506 | -0.257 |
| CTACCAAGGTGAAAAAGGTCGTTGATTACTATTC | 2.39 | 2.01 | 1.33 | 1.01 | 2.21 | 2.42 | 0.518 | 1.4 |
| TCTGCTAGGACAACGATGGTCAGCTAATCTGCTA | -0.669 | -0.181 | 0.34 | 0.112 | -0.495 | 0.316 | -0.704 | -0.943 |
| TCATATAGGTAAAGGTGAAAGTGGAACGATATGA | 1.44 | 1.71 | 1.52 | 0.597 | 2.41 | 1.36 | -0.306 | -0.115 |
| CAAACTAGGTCAAGCGGTCAAAGTCCGCTTCCCG | 4.55 | 5.64 | 6.19 | 1.57 | 4.04 | 3.23 | 0.992 | 1.5 |
| ATATGTGGGTTACATCCGGGTCATTCAGGCTATG | 2.79 | 3.53 | 1.94 | 1.08 | 3.17 | 3.75 | 3.01 | 3.65 |
| GCTAGCAGGCCATTTGGGTCACTCAGTGACGGGC | 1.63 | 0.822 | 1.04 | 0.0208 | 0.754 | 1.9 | 0.383 | 0.166 |
| ATCTCTAGGTAAAGATAGTTCAGTGGATGCAAAT | 0.847 | 0.4 | 0.785 | -0.122 | 0.17 | 0.667 | 0.0913 | 0.205 |
| CATTCAGGGTCAGCTAGGCCAGAGTAGGGACGGC | 3.59 | 4.64 | 5.03 | 2 | 5.08 | 3.44 | 1.31 | 1.42 |
| CCTACTGGGCCATCAGGTCATTGTTATCAACGTT | 2.4 | 1.8 | 1.75 | 0.592 | 0.877 | 3.26 | 3.28 | 1.99 |
| ATAATGAGGTTATACGTAGATCAGGGAAGAAAGT | 1.21 | 2.19 | 1.72 | 2.1 | 2.56 | 2.46 | 0.968 | 1.16 |
| TCTGCTCGGTCAGTTGGTCAGCTAACGAGCTGCC | 1.35 | 0.987 | 1.71 | -0.175 | -0.299 | -0.381 | -0.999 | -0.918 |
| TCGAGTAGGTTAGTCCGGGCATTCAGCCAACATA | 0.125 | -0.242 | -0.282 | 0.0956 | -0.186 | 0.527 | -0.31 | -0.163 |
| CCAGACAGGTGAGAAGGTAACTTAGCCTCGATTA | 0.632 | 0.486 | 0.577 | -0.104 | 0.246 | 0.524 | 0.316 | 0.118 |
| ACTAGTTGGTCAGCGGAGGTCACACACAATTCGG | 4.09 | 3.96 | 4.21 | 0.9 | 3.77 | 4.32 | 2.89 | 3.02 |
| CGTCCAAGGTCAATGCTAGGTCAGTGCAAGCATT | 5.12 | 7.51 | 6.92 | 3.53 | 5.11 | 4.39 | 3.05 | 3.46 |
| CGTGCTAGGTCATGGTCAGCTAATCTACAGTATG | 3.2 | 3.97 | 4.74 | 1.87 | 2.75 | 3.12 | 1.2 | 0.319 |
| CAAGACAGGTGAAAGGTAACTCAGTCTGGTACGC | 0.906 | 1.58 | 0.784 | -0.244 | 2.35 | 1.2 | 0.0377 | -0.217 |
| ACAGACAGGTGAGTGAAGGTATCTCAGCTGGACG | -0.269 | -0.0868 | 0.333 | -0.121 | 0.228 | -0.00206 | -0.781 | -0.981 |
| GCTGCTACGTCAACTGATGGTCAGCTAAAGCTCG | -0.272 | -0.163 | -0.441 | -0.129 | -0.367 | -0.498 | -0.948 | -0.701 |
| TCGAGTAGGTTACCAATGGGGCATTTAGCTTTCT | 0.597 | 1.09 | 0.384 | 0.219 | 0.324 | -0.0531 | -0.844 | -0.414 |
| CATTACGGGTCACTCCAGGTTATAGCATCGGAGT | 3.31 | 4.59 | 4.57 | 1.53 | 4.65 | 5.06 | 0.963 | 1.83 |
| GATACAGGGTCAGCTAGAGGCCAAAGTATGGAAA | 3.52 | 7.25 | 5.27 | 1.21 | 4.76 | 3.25 | 0.447 | 1.3 |
| TGAATGCGGTTATAAGATCAGGGAACGTTGCAAA | -0.46 | 0.175 | 0.239 | -0.906 | -0.0523 | -0.183 | -0.559 | -0.171 |
| TAGCCTAGGTCATGCGGGCCAGTAAAGTGTCGGC | 2.88 | 3.9 | 4.1 | 1.04 | 2.94 | 2.98 | 0.78 | 0.405 |
| GTAGCAAGGTGAATAGGTCGTTGATGAGTAGGCG | 1.48 | 2.35 | 1.1 | -0.689 | 1.56 | 1.36 | -0.149 | -0.287 |
| TCAGACTGGTGAAGGTAACTCAGGTACGCAGTCG | -0.0938 | -0.218 | -0.262 | 0.596 | 0.463 | 0.985 | 0.0816 | -0.271 |
